Test results published in PubChem BioAssay (Tox21).
“And” between values parts separate entries of the source, which are not always exact repeats. Equal entries are not always repeated. Results filed as inconclusive are left out. A structure can be active in one record and inactive in another. The source made the active and inactive calls. Calls come from the whole dose curve.

Assay: qHTS assay to identify small molecule agonists of the hypoxia (HIF-1) signaling pathway - cell viability counter screen (AID 1224844); note: nearly all actives have a fitted effect of over 50% in size
Conditions: HRE-bla ME-180 viability, CellTiter-Glo luminescence, 17 h; series mostly up to 76.8 µM; activity change, negative = cytotoxicity: at the top concentration
Description: National Center for Advancing Translational Sciences [NCATS]
NIH Chemical Genomics Center [NCGC]
U.S. Environmental Protection Agency [EPA]
National Institutes of Environmental Health Sciences [NIEHS]
National Toxicology Program [NTP]
U.S. Food and Drug Administration [FDA]
Hypoxia-inducible factor-1 (HIF-1) is the major hypoxia-regulated transcription factor that controls cellular responses to low oxygen concentration. HIF-1 is composed of two subunits: hypoxia responsive HIF-1-alpha and constitutively expressed HIF-1-beta, which is also known as aryl hydrocarbon receptor nuclear translocator. During hypoxic conditions, HIF-1-alpha heterodimerizes with HIF-1-beta and translocates into the nucleus where the HIF-1 complex binds to the hypoxia-response element (HRE) and activates expression of target genes such as VEGF (vascular endothelial growth factor). The HIF-1 pathway is essential to normal growth and development, and is involved in the pathophysiology of cancer, inflammation, and ischemia.
Using a beta-lactamase reporter-gene under control of the hypoxia response element, a cell-based assay [CellSensor(TM) HRE-bla ME-180 from Life Technologies, Carlsbad, CA] was used to measure hypoxia-induced signaling. Tox21 10K library compounds were measured for their ability to induce the reporter gene activity. The cytotoxicity of the Tox21 compound library against HRE-bla ME-180 cell line was tested in parallel by measuring cell viability using CellTiter-Glo assay (Promega, Madison, WI) in the same assay wells.
Tox21 Assay Protocol Summary:
HRE-bla ME-180 cells were dispensed at 2,000 cells per well in 6 uL of assay medium containing 0.5% dialyzed FBS into black wall/clear-bottom 1536-well plates using a Multidrop Combi (Thermo Scientific, Waltham, MA) dispenser. After the assay plates were incubated at 37C and 5% CO2 for 5 hrs, 23 nL of compounds dissolved in DMSO, positive controls or DMSO only was transferred to each well of the assay plate using a Pintool station (Kalypsys, San Diego, CA). The assay plates were incubated at 37C and 5% CO2 for 17 hrs. One uL of LiveBLAzerTM B/G FRET substrate (CCF4-AM) (Life Technologies) was added to each well using a Flying Reagent Dispenser (FRD, Aurora Discovery, San Diego, CA). After 2 hr incubation at room temperature, fluorescence intensity (405 nm excitation, 460 nm and 530 nm emissions) was measured using an Envision plate reader (PerkinElmer, Shelton, CT). For cytotoxicity, 4 ul/well of CellTiter-Glo reagent was added into the assay plates using an FRD. After 30 min incubation at room temperature, the luminescence intensity was measured using a ViewLux plate reader (PerkinElmer).
% is set by controls: 0 for no effect and ±100 for the full control effect; potency is the fitted concentration of half-maximal effect.

Structure (SMILES)	Potency	activity change, negative = cytotoxicity
CCOc1ccc2c(c1)C(C)=CC(C)(C)N2	inactive	–
CC(C)(C)c1ccccc1	–	2.44% (inactive)
C=CC(=O)OCCCCCCCC	–	12.1% (inactive)
CCCN[C@H]1CCc2nc(N)sc2C1	inactive	–
CC(=O)CC(=O)Nc1ccc2[nH]c(=O)[nH]c2c1	–	-4.85% (inactive)
c1cnc2cc3c(cc2n1)C1CNCC3C1	–	8.34% [at 35.3 µM] (inactive)
Cc1cc(C(C)(C)C)c(O)c(C(C)(C)C)c1	inactive	–
CCN(CC)CCOc1ccc(/C(=C(\Cl)c2ccccc2)c2ccccc2)cc1	39.7 µM (active)	–
Nc1cc(S(=O)(=O)O)cc2cc(S(=O)(=O)O)cc(O)c12	inactive and 4.9 µM (active)	–
CC1=CC(=O)c2ccccc2C1=O	21.9 µM (active) and inactive	–
N[C@@H]1CONC1=O	–	3.91% [at 35.3 µM] (inactive)
Cc1ccc(S(=O)(=O)Oc2ccc(N=Nc3ccc(-c4ccc(N=Nc5c(O)ccc6cc(S(=O)(=O)O)cc(S(=O)(=O)O)c56)c(C)c4)cc3C)cc2)cc1	–	-4.98% [at 35.3 µM] (inactive)
CN1C(=O)c2ccc([N+](=O)[O-])cc2C1=O	–	15.2% (inactive)
CCCCCCCCCCCCCC[P+](CCCC)(CCCC)CCCC	21.8 µM (active) and 21.9 µM (active)	–
O=Cc1ccc(Cl)cc1	–	-1.77% (inactive)
Cc1c(O)cccc1C(=O)N[C@@H](CSc1ccccc1)[C@H](O)CN1C[C@H]2CCCC[C@H]2C[C@H]1C(=O)NC(C)(C)C	12 µM (active) and inactive	–
O=Nc1ccc(Nc2ccccc2)cc1	55.3 µM (active)	–
OCC(CO)N[C@H]1C[C@](O)(CO)[C@@H](O)[C@H](O)[C@H]1O	–	-3.48% [at 35.3 µM] (inactive)
COc1ccc(CCN(C)CCCC(C#N)(c2ccc(OC)c(OC)c2)C(C)C)cc1OC (stereo not given)	inactive	–
O=C(O)c1cccc(C(=O)O)c1	inactive	–

Structure (SMILES)	Potency	activity change, negative = cytotoxicity
COc1ccc(Cc2cnc(N)nc2N)cc1OC	–	0.108% [at 35.3 µM] (inactive)
C/C=C/c1ccc(OCC)c(O)c1	inactive	–
CC(=O)OCC1=C(C(=O)O)N2C(=O)[C@@H](NC(=O)Cc3cccs3)[C@H]2SC1	–	-0.0092% [at 35.3 µM] (inactive)
CCCNC(C)C(=O)Nc1ccccc1C (stereo not given)	–	-3.08% [at 35.3 µM] (inactive)
COc1cc(C(=S)N2CCOCC2)ccc1O	–	1.63% [at 35.3 µM] (inactive)
CC(C)CCOC(=O)c1ccc(N(C)C)cc1	–	2.36% [at 35.3 µM] (inactive)
CCC(=O)/C=C/C1C(C)=CCCC1(C)C (stereo not given)	inactive	–
Oc1c(Cl)cc(Cl)cc1Sc1cc(Cl)cc(Cl)c1O	19.5 µM (active) and 24.5 µM (active) and inactive	–
C[N+]1([O-])CCOCC1	–	8.71% (inactive)
O=C(O)c1cc(Cl)cc(Cl)c1	–	-2.36% (inactive)
CC(C)(C)NCC(O)c1cc(O)cc(O)c1 (stereo not given)	–	1.38% [at 35.3 µM] (inactive)
O=C(O)CCc1ccccc1	–	7.86% (inactive)
COC(=O)/C=C/c1ccccc1	inactive	–
CCN(CC)c1ccc2c(C)cc(=O)oc2c1	inactive	–
Cc1cc(OCCOCC[N+](C)(C)Cc2ccccc2)ccc1C(C)(C)CC(C)(C)C	24.4 µM (active) and 23.9 µM (active)	–
BrC1CCC(Br)C(Br)CCC(Br)C(Br)CCC1Br (stereo not given)	inactive	–
COC(c1ccccc1)(c1ccccc1)[C@H](Oc1nc(C)cc(C)n1)C(=O)O	–	-6.39% [at 35.3 µM] (inactive)
Cc1cccc2n[nH]nc12	inactive	–
OCCOCCN1CCN(C(c2ccccc2)c2ccc(Cl)cc2)CC1 (stereo not given)	9.64 µM (active)	–
CC[C@H]1CN2CCc3cc(OC)c(OC)cc3[C@@H]2C[C@@H]1C[C@H]1NCCc2cc(OC)c(OC)cc21	inactive	–
